A short description of test [1]: NCI Yeast Anticancer Drug Screen. Data for the rad50 strain (AID 155).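 Also: 0% = growth of vehicle-only cultures of the same strain.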 To be noted: S. cerevisiae rad50 strain growth inhibition, stronger effect = higher value. Summed up:
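Relative growth inhibition (compound vs vehicle) was measured in yeast with a defined repair-gene alteration.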

Test [2] is described as follows: NCI Yeast Anticancer Drug Screen. Data for the mec2-1 strain (AID 157). To be noted: S. cerevisiae mec2-1 strain, stronger effect = higher value. Summed up:
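Vehicle-treated cultures served as reference for growth inhibition of compound-exposed mec2-1 yeast.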

The nature of test [3]: NCI Yeast Anticancer Drug Screen. Data for the sgs1 mgt1 strain (AID 161).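 Also: 0% = growth of cultures given vehicle only.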 To be noted: S. cerevisiae sgs1 mgt1 strain, stronger effect = higher value. Summed up: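 Genetically altered yeast, compound exposure, growth inhibition relative to vehicle.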
Test [4] can be described thus: NCI Yeast Anticancer Drug Screen. Data for the cln2 rad14 strain (AID 165).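 Also: 0% = growth equal to vehicle treated cultures.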 To be noted: S. cerevisiae cln2 rad14 strain, stronger effect = higher value. Summed up: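 Each compound was tested on cln2 rad14 yeast. Inhibition of growth was calculated against vehicle-exposed controls.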
Test [5] can be described thus: NCI Yeast Anticancer Drug Screen. Data for the bub3 strain (AID 167). To be noted: S. cerevisiae bub3 mutant strain, stronger effect = higher value. Summed up: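 Screening used yeast with an engineered genetic alteration affecting cell cycle control. Compound-exposed cultures were compared with vehicle cultures, and reduced growth was taken as inhibition.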
Test [6] is described as follows: NCI Yeast Anticancer Drug Screen. Data for the mlh1 rad18 strain (AID 175). To be noted: S. cerevisiae mlh1 rad18 strain growth inhibition, stronger effect = higher value. Summed up:
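Vehicle-treated cultures served as the reference for growth inhibition in a yeast strain carrying DNA damage repair alterations exposed to each compound.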

The mark [7] stands for this setting: at 5.0 µM (retest, dose inferred, filed as 0.5).
The mark [8] stands for this setting: at 50.0 µM (retest, dose inferred, filed as 5.0).

About 79,000 compounds went through this panel and 15% of them were active in at least one assay; those are over-represented in the sample as a whole. Values without a mark were called inactive. Active and inactive are the calls of the source. Rule as the data show it: active = growth inhibition above about 70%; inactive = the rest.

`CCN(CC)CCOc1ccc(/C=C/c2ccccc2)cc1`: the growth inhibition was 2% in test [1] (setting [7]); 99% (active) in test [1] (setting [8]); 73% (active) in test [1] (at 50.0 µM); 0% in test [2] (setting [7]); 99% (active) in test [2] (setting [8]); 77.7% (active) in test [2] (at 50.0 µM). The growth inhibition in test [3] (setting [7]) was 5%; in test [3] (setting [8]), 98% (active); in test [3] (at 50.0 µM) it was 93.7% (active); in test [4] (setting [7]) it was -5%; in test [4] (setting [8]), 99% (active); in test [4] (at 50.0 µM), 56.7%. Also, the growth inhibition in test [5] (setting [7]) is 6%; in test [5] (setting [8]), 99% (active); in test [5] (at 50.0 µM) it was 93.4% (active); in test [6] (setting [7]), 3%; in test [6] (setting [8]), 99% (active); in test [6] (at 50.0 µM), 78% (active).

For `COC(=O)c1ccc(/C=C/C2=CC(=O)C=CC2=O)cc1`, the growth inhibition was 30% in test [1] (setting [7]); 44% in test [1] (setting [8]); 29.6% in test [1] (at 50.0 µM); 27% in test [2] (setting [7]); 41% in test [2] (setting [8]); 36.5% in test [2] (at 50.0 µM). Moreover, the growth inhibition is 27% in test [3] (setting [7]); 57% in test [3] (setting [8]); 78.2% (active) in test [3] (at 50.0 µM); 18% in test [4] (setting [7]); 28% in test [4] (setting [8]); 58.9% in test [4] (at 50.0 µM). In addition, the growth inhibition is 37% in test [5] (setting [7]); 57% in test [5] (setting [8]); 75.3% (active) in test [5] (at 50.0 µM); 29% in test [6] (setting [7]); 57% in test [6] (setting [8]); 84.1% (active) in test [6] (at 50.0 µM).

In the case of `CCS(CC)(CC)CC1CCCC2=CCC(P(=O)(c3ccccc3)c3ccccc3)CC21` (configuration not stated), the growth inhibition is 5% in test [1] (setting [7]); 5% in test [1] (setting [8]); 87.2% (active) in test [1] (at 50.0 µM); 18% in test [2] (setting [7]); 18% in test [2] (setting [8]); 78.7% (active) in test [2] (at 50.0 µM). Also, the growth inhibition in test [3] (setting [7]) was 11%; in test [3] (setting [8]), 11%; in test [3] (at 50.0 µM), 87.8% (active); in test [4] (setting [7]) it was 5%; in test [4] (setting [8]), 5%; in test [4] (at 50.0 µM), 24.2%. In addition, the growth inhibition in test [5] (setting [7]) was -8%; in test [5] (setting [8]) it was -8%; in test [5] (at 50.0 µM), 67.8%; in test [6] (setting [7]) it was -9%; in test [6] (setting [8]) it was -9%; in test [6] (at 50.0 µM), 71.7% (active).

For the compound `COC/C=N/Nc1ccc([N+](=O)[O-])cc1`, the growth inhibition was 90% (active) in test [1] (setting [7]); 98% (active) in test [1] (setting [8]); 98.6% (active) in test [1] (at 50.0 µM); 45% in test [2] (setting [7]); 98% (active) in test [2] (setting [8]); 98.3% (active) in test [2] (at 50.0 µM). The growth inhibition in test [3] (setting [7]) is 90% (active); in test [3] (setting [8]), 98% (active); in test [3] (at 50.0 µM) it was 98% (active); in test [4] (setting [7]), 46%; in test [4] (setting [8]), 98% (active); in test [4] (at 50.0 µM), 98.5% (active). Moreover, the growth inhibition in test [5] (setting [7]) was 94% (active); in test [5] (setting [8]) it was 98% (active); in test [5] (at 50.0 µM), 99% (active); in test [6] (setting [7]), 90% (active); in test [6] (setting [8]), 98% (active); in test [6] (at 50.0 µM), 98.5% (active).

Take `O=C1c2ccccc2C(=O)c2sc(Nc3cccc(Cl)c3)nc21`: the growth inhibition was 93% (active) in test [1] (setting [7]); 98% (active) in test [1] (setting [8]); 89.6% (active) in test [1] (at 50.0 µM); 93% (active) in test [2] (setting [7]); 99% (active) in test [2] (setting [8]); 92.2% (active) in test [2] (at 50.0 µM). The growth inhibition in test [3] (setting [7]) was 92% (active); in test [3] (setting [8]), 99% (active); in test [3] (at 50.0 µM) it was 93% (active); in test [4] (setting [7]), 54%; in test [4] (setting [8]), 98% (active); in test [4] (at 50.0 µM), 89.9% (active). Moreover, the growth inhibition in test [5] (setting [7]) is 98% (active); in test [5] (setting [8]), 97% (active); in test [5] (at 50.0 µM), 90.6% (active); in test [6] (setting [7]), 92% (active); in test [6] (setting [8]), 98% (active); in test [6] (at 50.0 µM) it was 90.5% (active).

In the case of `Nc1ccc2ccccc2c1Cc1c(O)ccc2ccccc12`, the growth inhibition was 9% in test [1] (setting [7]); 96% (active) in test [1] (setting [8]); 99.2% (active) in test [1] (at 50.0 µM); 0% in test [2] (setting [7]); 98% (active) in test [2] (setting [8]); 98.8% (active) in test [2] (at 50.0 µM). Also, the growth inhibition in test [3] (setting [7]) is 6%; in test [3] (setting [8]), 98% (active); in test [3] (at 50.0 µM), 98.9% (active); in test [4] (setting [7]), 1%; in test [4] (setting [8]), 88% (active); in test [4] (at 50.0 µM), 84.5% (active). Moreover, the growth inhibition in test [5] (setting [7]) is 0%; in test [5] (setting [8]) it was 63%; in test [5] (at 50.0 µM), 88.8% (active); in test [6] (setting [7]) it was 6%; in test [6] (setting [8]), 88% (active); in test [6] (at 50.0 µM) it was 95.7% (active).

As to `Clc1ccc(CN2CCCN(Cc3ccc(Cl)cc3)C2C2CCC=CO2)cc1` (configuration not stated), the growth inhibition is 4% in test [1] (setting [7]); 19% in test [1] (setting [8]); 66.1% in test [1] (at 50.0 µM); -18% in test [2] (setting [7]); 17% in test [2] (setting [8]); 24.5% in test [2] (at 50.0 µM). Besides, the growth inhibition in test [3] (setting [7]) was -17%; in test [3] (setting [8]), 42%; in test [3] (at 50.0 µM), 72.6% (active); in test [4] (setting [7]), -4%; in test [4] (setting [8]) it was 7%; in test [4] (at 50.0 µM), 46.9%. Besides, the growth inhibition in test [5] (setting [7]) was 6%; in test [5] (setting [8]) it was 17%; in test [5] (at 50.0 µM), 56.3%; in test [6] (setting [7]), -14%; in test [6] (setting [8]) it was 36%; in test [6] (at 50.0 µM) it was 45%.

Turning to `CC(C)OC(=O)c1ccc(NCc2cc(O)ccc2O)cc1Cl`, the growth inhibition in test [1] (setting [7]) is 61%; in test [1] (setting [8]) it was 99% (active); in test [1] (at 50.0 µM), 89.8% (active); in test [2] (setting [7]), 41%; in test [2] (setting [8]) it was 99% (active); in test [2] (at 50.0 µM), 90.3% (active). In addition, the growth inhibition was 55% in test [3] (setting [7]); 99% (active) in test [3] (setting [8]); 91.6% (active) in test [3] (at 50.0 µM); 63% in test [4] (setting [7]); 100% (active) in test [4] (setting [8]); 89.5% (active) in test [4] (at 50.0 µM). The growth inhibition is 53% in test [5] (setting [7]); 100% (active) in test [5] (setting [8]); 88.9% (active) in test [5] (at 50.0 µM); 49% in test [6] (setting [7]); 98% (active) in test [6] (setting [8]); 88% (active) in test [6] (at 50.0 µM).

Consider `CC(=O)OC1(c2ccccc2)N=C(c2ccccc2)N=C1c1ccccc1` (configuration not stated), for which the growth inhibition in test [1] (setting [7]) was 13%; in test [1] (setting [8]), 28%; in test [1] (at 50.0 µM), 28.9%; in test [2] (setting [7]) it was 4%; in test [2] (setting [8]), 13%; in test [2] (at 50.0 µM) it was 19.1%. In addition, the growth inhibition is 6% in test [3] (setting [7]); 37% in test [3] (setting [8]); 65.8% in test [3] (at 50.0 µM); 13% in test [4] (setting [7]); 28% in test [4] (setting [8]); 38.3% in test [4] (at 50.0 µM). Moreover, the growth inhibition in test [5] (setting [7]) was 13%; in test [5] (setting [8]), 24%; in test [5] (at 50.0 µM), 41.9%; in test [6] (setting [7]), 3%; in test [6] (setting [8]), 39%; in test [6] (at 50.0 µM) it was 70.1% (active).

Source of the values: PubChem BioAssay (NCI).
